Only some compounds are listed: those with a hit (about 4.5% of all), similar ones and a draw of the others.
NR3A LBD binder – binders of NR3A ligand-binding domain, primary screen, biophysical, differential scanning fluorimetry, uHTS | Glutamate receptor ionotropic, NMDA 3A (GRIN3A) ligand-binding domain | NR3A LBD differential scanning fluorimetry, Tm shift; 0% = protein alone, 100% = glycine-bound protein | Tm shift relative to glycine control, % at 25 µM | actives 2.5% (n = 340,000);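 active = melting temperature shift of at least 10% of the positive control shift, at one fixed dose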
ZTA DNA inh – ZTA (EBV) inhibition in EBNA-1 counter-screen; ZTA-DNA binding, fluorescence polarization; P03206; inhibition, % at 11 µM; actives 0.15% (n = 320,000); AID 2234; in the data active = inhibition above about 33%
Target sequence (P03206 whole entry, looked up): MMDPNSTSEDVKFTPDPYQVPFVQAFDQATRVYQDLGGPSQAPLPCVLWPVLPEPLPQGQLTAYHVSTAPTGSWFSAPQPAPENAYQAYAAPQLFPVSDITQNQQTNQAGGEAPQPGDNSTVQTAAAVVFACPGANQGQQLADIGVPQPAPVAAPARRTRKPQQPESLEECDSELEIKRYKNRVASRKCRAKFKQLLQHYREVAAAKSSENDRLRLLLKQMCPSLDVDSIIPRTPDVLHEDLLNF
TPT1 inh – Candida albicans TPT1 enzyme inhibitors, primary screen, biochemical, fluorescence polarization; tRNA 2'-phosphotransferase TPT1 (Candida albicans SC5314); recombinant caTPT1, FP RNA substrate dephosphorylation; inhibition, % at 5 µM; actives 0.81% (n = 300,000); AID 1962, 2009;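 active = inhibition above the mean of all tested compounds plus 3 SD, set per screening campaign, cut at about 24% in these data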;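 also: plate controls were DMSO alone for no effect and ferristatin control at 100 nM for full effect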
EBNA-1 inh – EBNA-1 DNA-binding inhibitors, primary screen, biochemical, fluorescence polarization. inhibition, % at 14.8 µM. actives 0.34% (n = 300,000); in the data active = inhibition above about 28%
Rpn11 block – Rpn11 (PSMD14) deubiquitinase inhibitors, primary screen, biochemical, fluorescence polarization, uHTS | 26S proteasome non-ATPase regulatory subunit 14 (Homo sapiens), O00487 | human 26S proteasome, Ub4-pepOG fluorescence polarization; 20S core pre-blocked with epoxomicin | inhibition, % at 20 µM | actives 0.59% (n = 360,000);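 active = inhibition at 20 µM, scaled to each plate's controls, above about 33%, limit read from the data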
dFosB act-1 – activators of delta FosB homodimer, primary screen, biochemical, fluorescence polarization, TAMRA-CDK5 oligo, single point; Protein FosB (Mus musculus), P13346; purified delta FosB; percent of positive-control signal above neutral wells; activation, % at 25 µM; actives 0.99% (n = 340,000); AID 493131, 2011;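 active = mean activation above about 17%, with every replicate also reaching it, limit read from the data, passing the limit was not always enough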
dFosB act-2 – activators of mouse delta FosB DNA binding, confirmation, biochemical, fluorescence polarization, TAMRA-CDK5 oligo, cherry-picked samples | 2,400 tested, under 10 active | shares compounds with dFosB act-1 | activation, % at 24.9 µM | AID 588690, 2011 | purified delta FosB; normalised: neutral wells 0, positive control 100;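 active = highest replicate activation at or above 34% and every replicate reaching that threshold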;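 also: higher polarization means more probe DNA bound by delta FosB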
The depositor's hits bear a star; nt = no result given.

SMILES | NR3A LBD binder | ZTA DNA inh | TPT1 inh | EBNA-1 inh | Rpn11 block | dFosB act-1 | dFosB act-2
CC(Sc1nnc(C2CC2)n1C1CC1)C(=O)c1ccc(Br)cc1 (stereo unspecified) | 0 | nt | nt | nt | -2 | -7 | nt
CCCCNC(=S)Nc1ccc(SC(F)F)cc1 | 0 | -1 | 3 | 2 | -1 | -1 | nt
COc1ccc(C(=O)Nn2c(C)nc3ccccc3c2=O)cc1 | 0 | 7 | -3 | 1 | 5 | 0 | nt
O=C(CSCC(=O)Nc1cccc2ccccc12)Nc1cccc2ccccc12 | -6 | -6 | 3 | 6 | 6 | 49* | 3
Cc1ccccc1NC(=O)C1CCN(c2cc(-c3ccccc3)nc3ncnn23)CC1 | 0 | 8 | -3 | -2 | -7 | 24* | -5
CN(C(=O)COC(=O)c1ccccc1Cc1ccccc1)c1c(N)n(Cc2ccccc2)c(=O)[nH]c1=O | 0 | 5 | -3 | 6 | 2 | -8 | nt
Cc1ccc2[nH]c3c(=O)n(CC(=O)NCc4ccco4)ncc3c2c1 | -4 | -1 | 1 | 6 | -1 | 26* | 2
CC(=O)NC(=S)Nc1ccc(NC(=O)COc2ccc(Cl)cc2Cl)cc1 | 0 | 16 | 3 | 0 | 9 | 73* | -7
CCCn1c(NC(=O)c2ccco2)nc2ccccc21 | 0 | 10 | -2 | 6 | -4 | -12 | nt
CC(C)CN1C(=O)N(c2ccc(Cl)cc2)C(C)(O)CC1(C)C (stereo unspecified) | -3 | 3 | 1 | 3 | -5 | -1 | nt
COc1ccc2nc(NC(=O)C3CCCN(S(=O)(=O)c4cccc5nsnc45)C3)sc2c1 (stereo unspecified) | -3 | 7 | -2 | 20 | 30 | 25* | -1
O=C(Cn1cnc2sc3c(c2c1=O)CCCC3)NCC(=O)Nc1ccc(F)cc1F | -3 | -21 | -2 | -1 | -3 | 36* | 0
Cc1ccc(OCCC(=O)N(CCC(C)C)c2c(N)n(Cc3ccccc3)c(=O)[nH]c2=O)cc1 | 0 | 9 | 0 | 7 | 4 | 24* | -2
COc1ccc(/C=C2\SC(=S)N(CC3CCCO3)C2=O)cc1 (stereo unspecified) | 0 | -7 | 0 | -7 | -3 | -7 | nt
COc1cc(CCN2C(=O)c3cccc4cccc(c34)C2=O)c(S(=O)(=O)NCCCO)cc1OC | 2 | -5 | -1 | -9 | -6 | 20* | -1
COc1ccc(NS(=O)(=O)c2cc(C(=O)NNC(=O)c3ccncc3)ccc2OC)c(OC)c1 | -1 | nt | nt | nt | -3 | nt | nt
CC(C)CCN1C(=O)c2ccc(C(=O)Nc3c[nH]c(=O)[nH]c3=O)cc2C1=O | 0 | 8 | 3 | -4 | 1 | 8 | nt
Cc1ccc2cc(C#N)c(SCC(=O)NNC(=O)Cc3ccccc3)nc2c1 | 4 | nt | nt | nt | -2 | -2 | nt
Cc1cccc2c1-c1sc(C(=O)Nc3cccnc3)cc1CO2 | 18* | -3 | -4 | -1 | -10 | 32* | 2
COc1ccc2c(c1)c(CC(=O)Nc1ccc(C)cc1)c(C)n2C(=O)c1ccc(Cl)cc1 | 1 | -12 | -2 | -5 | -1 | 21* | 3
CCC(=O)c1cn(/C(=C\C(=O)OC(C)(C)C)CCC(OC)OC)cc1CC | 0 | -12 | 0 | -3 | 0 | -1 | nt
CCCSc1cc(=O)n(-c2ccc(F)cc2)nc1C(=O)OCC | -4 | -14 | -8 | -12 | -7 | -2 | nt
